Rows were chosen to be rich in hits. Some 7.5% of all compounds tested hit in one or more screens of this group.
NPC1 promoter act: activates the NPC1 promoter | Huh7 NPC1 promoter luciferase reporter, 24 h | Potency, µM (top dose mostly 9.22 µM), for inactives: at the top dose activation, usual class: activators | 320,000 tested, 2.4% active; also: % of control where 0% means no effect; nearly all actives have a fitted effect of over 60% in size
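Stable NPC1-promoter luciferase Huh7 line; cpd (DMSO) 24 h, 37 °C, 5% CO2; Amplite luciferase reagent 10 min RT; luminescence readout. qHTS format.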
SMN2 splice up: enhancers of SMN2 splice variant expression | HEK293 SMN2-luciferase splicing reporter, luminescence, 30-36 h | Potency, µM (titrated, usually from 46.1 µM), for inactives: at the top dose activity change, positive = activation, usual class: activators | 210,000 tested, 2.8% active; also: % of control where 0% means no effect; nearly all actives have a fitted effect of over 55% in size
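HEK293 cells carry an SMN2 minigene-luciferase reporter in which exon 7 inclusion puts luciferase in frame. Cells were seeded at 2000 cells/well, attached for 10-12 hours, then exposed to compounds for 30-36 hours at 37C before ONE-Glo luminescence.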
KinaseGlo FLuc: counter-screen: inhibitors of Kinase-Glo firefly luciferase. Q27757. Kinase-Glo luciferase, ATP luminescence, 8 min. Potency, µM (top dose mostly 38.3 µM), for inactives: top-dose activity change, negative = inhibition, actives largely listed as inhibitors. 200,000 tested, 0.28% active; also: % is scaled to controls: 0 for no effect and ±100 for the full control effect; nearly all actives have a fitted effect of over 60% in size
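Compounds were added to a substrate mix at pH 7.2 (50 mM imidazole, 10 uM ATP, within the enzyme's linear range), followed by Kinase-Glo detection reagent; luminescence was measured after 8 minutes at ambient temperature.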
Rab9 promoter act: activators of Rab9 promoter; Huh7 Rab9 promoter-luciferase reporter, luminescence, 24 h; Potency, µM (titrated, usually from 9.22 µM), for inactives: at the highest dose activation, negative = inhibition, usual class: activators; 320,000 tested, 2.8% active; AID 485297; also: % of control where 0% means no effect; nearly all actives have a fitted effect of over 60% in size
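Luminescence read-out: Huh7 cells stably expressing Rab9-luciferase, treated 24 h with compound at 37 °C, then lysed with luciferase reagent for 10 min at ambient before reading.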
ELG1 genotoxic: induces genotoxicity in HEK293T cells with luciferase-tagged ELG1; HEK293T ELG1-luciferase reporter, luminescence, 16 h; Potency, µM (titrated, usually from 46 µM), for the others: at the highest dose activity change, positive = activation, most hits filed as activators; 330,000 tested, 1.3% active; AID 504466; also: % of control where 0% means no effect; nearly all actives have a fitted effect of over 60% in size
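Genotoxic stress is detected as increased luminescence from luciferase-tagged ELG1 in HEK293T cells, measured with ONE-Glo after a 16 hr treatment at 37 °C.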
FLuc modulator: inhibits or activates purified firefly luciferase, miR-21 counter-screen; purified FLuc, Km substrates, luminescence inhibition; Potency, µM (doses to about 57.5 µM), for the others: at the highest dose activity change, negative = inhibition, usual class: inhibitors; 360,000 tested, 6.9% active; AID 588342;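 also: plate controls were vehicle for no effect and reference inhibitor for full effect; nearly all actives have a fitted effect of over 55% in size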
Target sequence (P08659 whole entry, looked up): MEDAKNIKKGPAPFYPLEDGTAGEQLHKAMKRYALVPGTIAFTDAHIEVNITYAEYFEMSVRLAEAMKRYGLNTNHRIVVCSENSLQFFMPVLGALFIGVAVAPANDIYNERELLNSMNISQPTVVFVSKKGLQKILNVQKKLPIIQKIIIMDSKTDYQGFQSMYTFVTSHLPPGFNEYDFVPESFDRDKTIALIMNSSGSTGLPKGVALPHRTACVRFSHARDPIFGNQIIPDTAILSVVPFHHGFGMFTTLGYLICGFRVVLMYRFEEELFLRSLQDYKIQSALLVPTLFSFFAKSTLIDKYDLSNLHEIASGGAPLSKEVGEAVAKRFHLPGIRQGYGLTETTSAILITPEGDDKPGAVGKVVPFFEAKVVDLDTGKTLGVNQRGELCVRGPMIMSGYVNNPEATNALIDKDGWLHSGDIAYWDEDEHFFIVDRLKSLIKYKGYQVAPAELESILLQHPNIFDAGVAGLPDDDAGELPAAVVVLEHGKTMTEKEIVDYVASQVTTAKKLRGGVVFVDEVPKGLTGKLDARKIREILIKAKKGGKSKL
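Purified P. pyralis luciferase (10nM final) with 10uM D-luciferin and 10uM ATP (Km levels) in 50mM Tris acetate pH 7.5, 10mM Mg acetate, 0.01% Tween-20, 0.05% BSA; qHTS 6-point titration, ~60 µM downward; luminescence read.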
Starred values were filed as active, the others as inactive; ? = inconclusive; . = no result shown; [ ] = dose if it differs, or a comment. Calls follow the shape of the dose curve; as a rule, active = well fitted curve in the direction sought with a large enough effect; inconclusive = small, poorly fitted or top-dose-only effect, or another doubt; inactive = no such curve, though single readings can be large; an effect the other way counts as inactive or inconclusive. Potency is read from the fitted curve at half-maximal effect.

SMILES	NPC1 promoter act	SMN2 splice up	KinaseGlo FLuc	Rab9 promoter act	ELG1 genotoxic	FLuc modulator
Cc1ccc(-c2nnc(NC(=O)c3ccco3)o2)c(C)c1	?	.	.	?	-3.7%	2.69µM*
COc1cc2cc(CN(CCc3cccc(C)c3)C(=S)NCCCN3CCOCC3)c(=O)[nH]c2cc1OC	-0.3%	.	-0.1%	-13.6%	0.8%	-1.2%
Cc1ccccc1/C=N/Nc1nc2ccccc2c(=O)n1O	12.6%	.	.	7.3%	17.0%	15.1µM*
Oc1c(N=Nc2ccc(F)cc2)ccc2ccccc12	3.16µM*	.	.	4.47µM*	2.06µM*	0.601µM*
COc1cc2ccccc2cc1C(=O)NNC(=O)c1ccccc1O	1.6%	.	.	7.3%	16.4%	?
O=c1ccnc(S/C=C/c2ccccc2)[nH]1	?	16.2%	-23.7%	16.0%	13.5%	19µM*
Cc1ccc(-c2c3c(=O)n(C)c(=O)n(C)c3c3c(C)nc4ccccc4n23)cc1	.	-2.9%	.	.	.	-7.5%
N#C/C(=N\Nc1ccc(Cl)cc1)C(=N)N1CCCCC1	0.398µM*	?	-8.0%	.	4.9%	1.69µM*
Cc1ccc(NCC(=O)c2ccc(C)cc2)cc1	27.8%	.	.	29.1%	?	9.53µM*
c1ccc(-c2cnc(-c3cccnc3)o2)cc1	?	6.2%	-8.5%	?	?	15.1µM*
NCCNS(=O)(=O)c1cccc2cnccc12	.	16.7%	-0.9%	.	.	.
CC1(C)C(=O)C=C[C@@]2(C)C1C=C[C@@]1(C)C2CC[C@@]2(C)C(c3ccoc3)OC(=O)C3OC312 (some centres not stated)	.	-118.1%	-6.7%	.	.	.
Cc1cc(C)n2nc(C(=O)Nc3cccc(S(=O)(=O)N(C)c4ccccc4)c3)nc2n1	-2.0%	.	.	-4.4%	-4.0%	-10.8%
COc1cccc(NC(=O)c2ccc3c(c2)OCCO3)c1	1.78µM*	.	.	0.708µM*	2.06µM*	0.675µM*
Oc1ccc2ccccc2c1C=NCc1ccccc1	-2.9%	.	.	11.2%	-7.0%	10.7µM*
O=CN/N=C/c1c(O)ccc2ccccc12	-33.2%	.	.	-28.7%	0.0%	-1.2%
COc1ccccc1C(=O)Nc1cccc(C(=O)OCc2cc(=O)n3cc(C)sc3n2)c1	.	.	.	.	.	-13.1%
Cc1ccc(NC(=O)CSc2nnc3n2CCCCC3)cc1	-2.6%	2.0%	0.9%	4.5%	0.3%	-0.3%
CCn1c(SCC(=O)Nc2ccccc2N2CCOCC2)nnc1-c1ccccc1	1.5%	-2.2%	3.6%	1.0%	-3.3%	2.8%[2.3 µM]
COc1ccc(C2=NOC(CNC(N)=S)C2)cc1 (configuration not stated)	1µM*	12.6µM*	-9.6%	0.708µM*	12.1%	10.7µM*
CCN(c1ccccc1)S(=O)(=O)c1ccc(C(=O)Oc2ccc(C(C)=O)cc2)cc1	1.2%	5.1%[1.84 µM]	-1.8%	1.1%	0.3%	-4.2%
Cc1cccc(NC(=O)c2ccc(S(=O)(=O)N3CCC(C)CC3)cc2)n1	-5.8%	.	.	-8.2%	-17.7%	-3.8%
Cc1ccc(NC(=S)N2CCCC(O)C2)cc1 (configuration not stated)	2.6%	?	0.8%	24.9%	?	16.9µM*
O=C(Nc1ccc2c(c1)OCCO2)C1CC(c2ccccc2Cl)=NO1 (configuration not stated)	3.98µM*	.	.	3.98µM*	6.0%	19µM*
COc1ccc(Br)c(C(=O)Nc2cc3c(cc2N2CCOCC2)n(C)c(=O)n3C)c1	.	-1.3%	.	.	.	-0.3%
SMILES	NPC1 promoter act	SMN2 splice up	KinaseGlo FLuc	Rab9 promoter act	ELG1 genotoxic	FLuc modulator
CC1Cc2cc(/C(O)=C3/C(=O)C(=O)N(CCCn4ccnc4)C3c3ccco3)ccc2O1 (configuration not stated)	?	-13.6%	1.6%	2.82µM*	?	15.1µM*
Cc1ccc(-c2nc(SC(C)C(=O)N3CCOCC3)n[nH]2)cc1 (configuration not stated)	-0.5%	.	.	5.0%	10.4%	1.7%
CC(=O)Nc1ccccc1C(=O)C(=O)O	2.1%	3.6%	1.0%	-0.3%	1.4%	-1.8%
CCCOc1ccc(Cn2c(=O)sc3ccccc32)cc1	.	-18.3%	.	.	.	-13.8%
Nc1ncnc2c1ncn2[C@@H]1O[C@H](COP(=O)(O)OP(=O)(O)OP(=O)(O)OP(=O)(O)OC[C@@H]2O[C@H](n3cnc4c(N)ncnc43)[C@@H](O)[C@@H]2O)[C@H](O)[C@H]1O	.	2.1%	4.47µM*	.	.	.
CCOC(=O)N1N=C(c2ccccc2)CC1(O)C(F)(F)F (configuration not stated)	3.55µM*	?	-6.6%	2.24µM*	?	13.5µM*
CC(=O)N1CCN(c2ccc(NC(=O)c3ccc4c(c3)OCCO4)cc2)CC1	-1.1%	-17.0%	-5.4%	0.7%	6.4%	?
COc1cc(/C=C2/SC(=S)N(CC(=O)O)C2=O)ccc1OC(=O)c1ccco1	-4.9%	.	.	-0.2%	-3.7%	7.57µM*

Source: PubChem BioAssay (National Center for Advancing Translational Sciences (NCATS))
